In PubChem BioAssay one finds composite z-score and z-score data, which are given here for 14 compounds.

The source made the active and inactive calls.

Assay [1] in a line: binders of probe aFSTL3 on microarray, primary screen, stem cell growth factor project, biochemical, small-molecule microarray, fluorescence 635/667 (AID 1064).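 Also: measures binding of the biotinylated anti-FSTL3 antibody to printed compounds.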 As to conditions: higher = more signal.
The nature of assay [2]: binders from COS7 lysate, DM2A8 probe, primary screen, torsin A project, cell lysate, small-molecule microarray, fluorescence 635/667 (AID 1065). The settings on record: higher = more signal, COS7 lysate expressing mutant human TOR1A.
A short description of assay [3]: binders of probe aFGF2 on microarray, primary screen, stem cell growth factor project, biochemical, small-molecule microarray, fluorescence 635/667 (AID 1067).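 Also: measures binding of biotinylated aFGF2 protein to printed compounds on slides; z-score merges feature fluorescence and signal-to-noise across triplicate slides.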 The settings on record: higher = more signal.
The nature of assay [4]: binders of probe aFGF10 on microarray, primary screen, stem cell growth factor project, biochemical, small-molecule microarray, fluorescence 635/667 (AID 1071).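 Also: score merges 667 nm spot intensity and signal to noise from triplicate slides.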 The settings on record: higher = more signal.
Assay [5] has as its target Neurogenic locus notch homolog protein 2 (Homo sapiens) (UniProt Q04721). Nature of the assay: Notch2 binders on small-molecule microarrays, primary screen, biochemical, small-molecule microarray, 635 nm fluorescence, stem cell growth factors (AID 1073). The settings on record: Notch2 binding, higher = more signal.
Assay [6] concerns the target Pro-neuregulin-1, membrane-bound isoform (Homo sapiens) (UniProt Q02297). Nature of the assay: NRG1 binders on small-molecule microarrays, primary screen, psychiatric disease protein project, biochemical, small-molecule microarray, fluorescence 635/667 (AID 1075).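 Also: score combines 667 nm spot fluorescence with signal to noise.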 As to conditions: NRG1 binding, 635 nm fluorescence, higher = more signal.
Assay [7] concerns Neuregulin-1 EGF-like domain. Nature of the assay: binders of neuregulin-1 EGF-like domain, primary screen, biochemical, small-molecule microarray, 635 nm fluorescence (AID 1081).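 Also: binding of the protein to compounds printed on small-molecule microarray slides.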 As to conditions: small-molecule microarray binding, higher = more signal.
The nature of assay [8]: FRG1 promoter luciferase signal modulators, primary screen, FRG1 inhibition for FSHD, cell-based, C2C12 myotubes, firefly/Renilla luciferase, luminescence (AID 1084). As to conditions: higher = more signal, called active from +8 up or from −8 down.
The nature of assay [9]: binders of probe aFST on microarray, primary screen, stem cell growth factor project, biochemical, small-molecule microarray, fluorescence 635/667 (AID 1086).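 Also: score merges 667 nm fluorescence with signal-to-noise of each printed compound spot.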 As to conditions: higher = more signal.
A short description of assay [10]: binders of probe aHhip on microarray, primary screen, stem cell growth factor project, biochemical, small-molecule microarray, fluorescence 635/667 (AID 1087).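 Also: score merges spot fluorescence at 667nm with spot signal to noise ratio.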 The settings on record: higher = more signal.

Chain of Pro-neuregulin-1, membrane-bound isoform (Homo sapiens) (Q02297 whole entry, looked up, the tested form may be a part, canonical isoform): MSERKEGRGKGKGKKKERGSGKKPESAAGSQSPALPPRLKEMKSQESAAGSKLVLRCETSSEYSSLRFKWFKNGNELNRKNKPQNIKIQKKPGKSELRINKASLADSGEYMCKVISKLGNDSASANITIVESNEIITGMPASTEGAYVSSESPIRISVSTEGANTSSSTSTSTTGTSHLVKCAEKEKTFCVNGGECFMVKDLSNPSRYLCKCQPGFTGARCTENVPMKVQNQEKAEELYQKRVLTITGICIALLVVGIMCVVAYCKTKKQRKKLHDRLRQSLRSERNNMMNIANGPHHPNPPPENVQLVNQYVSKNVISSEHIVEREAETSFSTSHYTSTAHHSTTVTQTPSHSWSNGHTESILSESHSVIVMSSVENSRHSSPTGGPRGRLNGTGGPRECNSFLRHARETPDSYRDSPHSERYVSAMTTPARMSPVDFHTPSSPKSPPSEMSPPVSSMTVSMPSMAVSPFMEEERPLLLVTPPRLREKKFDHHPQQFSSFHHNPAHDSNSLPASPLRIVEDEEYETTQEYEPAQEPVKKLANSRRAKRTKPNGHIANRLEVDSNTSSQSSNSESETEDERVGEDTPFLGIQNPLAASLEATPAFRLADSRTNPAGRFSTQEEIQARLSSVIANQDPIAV
Chain of Neurogenic locus notch homolog protein 2 (Homo sapiens) (Q04721 whole entry, looked up, canonical isoform): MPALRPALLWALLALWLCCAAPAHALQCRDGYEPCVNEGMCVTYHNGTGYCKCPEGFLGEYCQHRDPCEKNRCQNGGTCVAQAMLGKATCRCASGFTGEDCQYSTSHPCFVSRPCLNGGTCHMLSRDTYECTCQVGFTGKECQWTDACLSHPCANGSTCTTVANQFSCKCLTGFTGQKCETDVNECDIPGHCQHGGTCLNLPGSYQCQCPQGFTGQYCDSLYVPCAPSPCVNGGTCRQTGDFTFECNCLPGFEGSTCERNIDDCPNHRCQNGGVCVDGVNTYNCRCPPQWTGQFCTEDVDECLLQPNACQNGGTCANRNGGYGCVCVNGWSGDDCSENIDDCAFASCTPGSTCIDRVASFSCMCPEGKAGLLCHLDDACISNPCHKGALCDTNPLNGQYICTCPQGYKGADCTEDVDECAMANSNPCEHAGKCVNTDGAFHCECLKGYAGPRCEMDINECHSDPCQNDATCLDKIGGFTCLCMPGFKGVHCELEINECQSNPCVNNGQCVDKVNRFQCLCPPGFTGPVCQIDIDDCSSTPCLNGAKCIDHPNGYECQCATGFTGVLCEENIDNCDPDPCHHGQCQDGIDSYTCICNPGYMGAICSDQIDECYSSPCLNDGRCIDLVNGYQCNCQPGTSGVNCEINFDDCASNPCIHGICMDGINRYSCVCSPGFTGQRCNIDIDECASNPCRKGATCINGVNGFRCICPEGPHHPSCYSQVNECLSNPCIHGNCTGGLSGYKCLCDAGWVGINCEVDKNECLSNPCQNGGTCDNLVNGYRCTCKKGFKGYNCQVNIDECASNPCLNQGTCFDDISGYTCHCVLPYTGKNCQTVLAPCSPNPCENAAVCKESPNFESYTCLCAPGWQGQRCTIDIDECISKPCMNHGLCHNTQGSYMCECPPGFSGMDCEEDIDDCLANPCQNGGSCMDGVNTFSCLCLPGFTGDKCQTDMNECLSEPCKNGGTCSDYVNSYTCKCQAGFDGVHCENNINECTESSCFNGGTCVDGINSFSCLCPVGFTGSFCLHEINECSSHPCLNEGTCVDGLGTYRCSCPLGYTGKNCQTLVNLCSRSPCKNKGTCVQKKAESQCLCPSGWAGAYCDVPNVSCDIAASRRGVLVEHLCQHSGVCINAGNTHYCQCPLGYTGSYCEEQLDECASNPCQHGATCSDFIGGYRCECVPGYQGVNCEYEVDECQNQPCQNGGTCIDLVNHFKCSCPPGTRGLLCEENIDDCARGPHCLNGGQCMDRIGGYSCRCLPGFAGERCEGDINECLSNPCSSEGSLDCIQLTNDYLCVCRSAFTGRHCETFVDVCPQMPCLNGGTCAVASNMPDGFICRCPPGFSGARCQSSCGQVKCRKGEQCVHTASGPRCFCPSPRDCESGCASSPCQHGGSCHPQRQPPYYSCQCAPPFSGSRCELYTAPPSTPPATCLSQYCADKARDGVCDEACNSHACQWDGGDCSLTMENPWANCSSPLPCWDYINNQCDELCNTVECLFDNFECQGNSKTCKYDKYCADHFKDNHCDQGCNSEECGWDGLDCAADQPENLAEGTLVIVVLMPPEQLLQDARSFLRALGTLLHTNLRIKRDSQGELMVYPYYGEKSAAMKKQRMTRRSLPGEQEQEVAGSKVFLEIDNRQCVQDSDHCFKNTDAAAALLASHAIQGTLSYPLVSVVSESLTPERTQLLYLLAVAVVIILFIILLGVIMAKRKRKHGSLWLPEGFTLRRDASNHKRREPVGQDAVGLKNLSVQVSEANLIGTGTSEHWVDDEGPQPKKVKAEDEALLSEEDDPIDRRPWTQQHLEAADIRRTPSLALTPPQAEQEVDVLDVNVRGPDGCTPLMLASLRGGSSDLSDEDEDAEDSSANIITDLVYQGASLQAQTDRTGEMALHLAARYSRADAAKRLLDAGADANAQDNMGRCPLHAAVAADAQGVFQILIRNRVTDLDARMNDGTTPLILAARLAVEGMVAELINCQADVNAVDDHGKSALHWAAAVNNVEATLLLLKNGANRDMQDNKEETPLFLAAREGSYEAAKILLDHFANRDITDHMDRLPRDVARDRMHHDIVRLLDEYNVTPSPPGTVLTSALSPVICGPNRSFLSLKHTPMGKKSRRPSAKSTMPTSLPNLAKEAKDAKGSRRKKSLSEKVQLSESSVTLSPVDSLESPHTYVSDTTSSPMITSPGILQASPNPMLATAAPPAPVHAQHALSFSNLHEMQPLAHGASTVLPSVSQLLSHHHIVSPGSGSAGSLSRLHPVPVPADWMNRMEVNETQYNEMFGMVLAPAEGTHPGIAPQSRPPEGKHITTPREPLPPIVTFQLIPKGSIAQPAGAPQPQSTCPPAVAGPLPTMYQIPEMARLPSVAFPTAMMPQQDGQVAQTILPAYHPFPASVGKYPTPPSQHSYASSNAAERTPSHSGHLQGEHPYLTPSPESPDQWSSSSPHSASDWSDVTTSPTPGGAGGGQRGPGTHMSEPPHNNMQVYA

As to `O=C1NC(=O)C2C1C=CC(C(O)c1ccc(-c3ccccc3)s1)N2Nc1ccc(Cl)cc1Cl` (stereo not given), the composite z-score in assay [1] worked out at 0.0065; in [2], 0.285; in assay [3], 0.107; in assay [4], 0.297; in assay [5] it was 1.21; in assay [6] it was 1.48. Moreover, the composite z-score was 0.706 in assay [7], 1.16 in assay [9] and -0.0645 in assay [10]. Moreover, the z-score in assay [8] was 2.38 (inactive).
Take `CC(C)C(=C=CC[C@H](O)c1ccc(CO)o1)CCO`: the composite z-score in [1] is 0.0959; in [2], 1.5; in assay [3] it was -0.141; in assay [4] it was 0.153; in assay [5], -0.57; in [6] it was 1.57. The values for the composite z-score in assay [7], in assay [9] and in assay [10] were 1.16, 0.164 and -0.202, respectively. Also, the z-score in assay [8] is 0.859 (inactive).
As to `COC(=O)[C@H](Cc1ccccc1)N[C@H](/C=C/C1CC1)[C@@H](O)Cc1ccccc1`, the composite z-score is 0.128 in assay [1]; 0.1 in assay [2]; -0.202 in assay [3]; -0.471 in assay [4]; -0.567 in assay [5]; -0.0373 in [6]. Further, the results for the composite z-score in [7], in assay [9] and in assay [10] were -0.626, -0.474 and -0.132, respectively. Besides, the z-score in [8] is -1.72 (inactive).
In the case of `CC(C)OC(=O)C=C1C[C@@H](c2cccc(Cl)c2)O[C@@H](c2cccc(Cl)c2)O1`, the composite z-score in [1] is 0.614; in assay [2], 0.31; in assay [3], 0.0442; in assay [4] it was 0.771; in [5], 0.028; in assay [6] it was 0.903. In addition, the composite z-score is 0.891 in assay [7], 0.186 in assay [9] and -0.189 in [10]. The z-score in [8] was -0.582 (inactive).
Take `O=C1O[C@@H](c2ccccc2)[C@@H](c2ccccc2)N2[C@@H](c3ccc(OCCO)cc3)[C@]3(C(=O)Nc4ccc(C#CC5=CCCCC5)cc43)[C@@H](C(=O)N3CCCCCCC3)[C@H]12`: the composite z-score in assay [1] stood at 3.69; in [2] it was 1.51; in [3], 0.753; in [4], 0.867; in assay [5], 1.49; in assay [6] it was 1.38. Further, the composite z-score was 1.26 in assay [7], 3.12 in [9] and 0.354 in assay [10]. Moreover, in assay [8], the z-score is 1.75 (inactive).
With `COC(=O)[C@@]1(Cc2ccc(F)cc2)[C@H]2c3cc(C(=O)N(C)C)n(Cc4cc(C)n(C)n4)c3C[C@H]2CN1C(=O)c1ccccc1`, the composite z-score was 0.274 in [1]; 0.85 in [2]; -0.19 in assay [3]; 0.515 in assay [4]; 1.61 in assay [5]; 1.66 in [6]. For the same compound, the figures for the composite z-score in assay [7], in assay [9] and in assay [10] were 1.29, 0.967 and 0.0139, respectively. In addition, the z-score in [8] is 0.0894 (inactive).
With `CCCCCCc1nc(-c2ccc(-c3ccc(Cl)c(Cl)c3)o2)cc2c1[Si](C(C)C)(C(C)C)O[C@H]2c1ccccc1`, the composite z-score in assay [1] is 0.0771; in [2], -0.543; in [3], -0.116; in assay [4], -0.379; in assay [5] it was -0.797; in [6] it was 0.501. For the same compound, the composite z-score in [7] was -0.412; in [9] it was -0.265; in [10] it was 0.0505. In addition, the z-score in assay [8] is 0.213 (inactive).
As to `CN(C)C(=O)[C@]1(Cc2ccccc2)N=C(c2ccc(OCCCO)cc2)O[C@@H]1c1ccccc1N=[N+]=[N-]`, the composite z-score in assay [1] is 0.303; in assay [2] it was 0.746; in [3], 0.0797; in assay [4], 0.618; in assay [5], 1.33; in assay [6], 1.56. The composite z-score is 1.13 in [7], 0.532 in assay [9] and 0.0749 in assay [10]. Besides, the z-score in assay [8] is 0.336 (inactive).
`COc1ccc(C(O)C2C=CC3C(=O)N(C)C(=O)C3N2NC(=O)OC(C)(C)C)c2ccccc12` (stereo not given): the composite z-score is 0.152 in assay [1]; -0.129 in [2]; -0.0107 in assay [3]; 0.669 in assay [4]; 1.62 in assay [5]; 1.81 in assay [6]. Besides, the composite z-score turned out to be 0.937 in assay [7], 1.37 in assay [9] and 0.0881 in assay [10]. Besides, in assay [8], the z-score was -1.35 (inactive).
On to `O=C(NC1CC1)[C@@H]1c2ccccc2C(=O)N(C2Cc3ccccc3C2)[C@H]1c1ccc(CO)cc1`, for which the composite z-score was -0.549 in assay [1]; 0.847 in assay [2]; -0.0618 in assay [3]; 0.139 in assay [4]; 1.01 in assay [5]; 0.639 in assay [6]. In addition, the composite z-score in [7] was found to be 0.807; in assay [9], 0.325; in assay [10], 1.38. Besides, in assay [8], the z-score was -0.838 (inactive).
For `COc1ccc([Si](C)(C)[C@H]2[C@H](CC(=O)N3CCC[C@H]3CO)O[C@@]3(C(=O)N(Cc4cccc(N5CCOC5=O)c4)c4ccccc43)[C@@H]2C)cc1`, the composite z-score was -0.308 in assay [1]; 0.358 in assay [2]; -0.042 in assay [3]; 0.141 in [4]; 0.143 in assay [5]; 0.662 in assay [6]. Further, the results for the composite z-score in assay [7], in assay [9] and in assay [10] were 0.876, 0.548 and -0.169, respectively. In [8], the z-score is -3.92 (inactive).
Consider `Cc1ccc(S[C@]2(C(=O)NCC(C)C)CC(=O)N(Cc3cc(C(F)(F)F)cc(C(F)(F)F)c3)[C@@H]2c2ccc(CO)cc2)cc1`, for which the composite z-score was 0.436 in [1]; -0.455 in assay [2]; 0.047 in [3]; -0.272 in [4]; -0.598 in [5]; 0.884 in assay [6]. The composite z-score in assay [7] was found to be 1.44; in [9], 0.0031; in assay [10] it was 0.0749. In assay [8], the z-score was -0.775 (inactive).
Take `Cc1ccc(/C=C/C=O)cc1`: the composite z-score in assay [1] is 0.16; in assay [2], -0.513; in assay [3] it was -0.0704; in [4] it was 0.2; in assay [5] it was -0.516; in [6], -0.0188. Moreover, the composite z-score was -0.452 in assay [7], -0.0522 in [9] and 0.0156 in assay [10]. In addition, the z-score in assay [8] is 0.944 (inactive).
In the case of `CC(C)Cc1ccc(CN2CC[C@@H](N)C2)cc1`, the composite z-score in assay [1] was -0.103; in assay [2], -0.816; in assay [3], -0.219; in assay [4] it was -0.711; in assay [5] it was -1.3; in assay [6], -0.505. Moreover, the composite z-score in assay [7] was -1.11; in [9] it was -0.635; in assay [10] it was -0.0193. Further, in [8], the z-score is -0.132 (inactive).
